{
  "source": "PubChem BioAssay AID687011",
  "about": "(National Center for Advancing Translational Sciences (NCATS), 2013)",
  "note": "Calls of active or inactive are those of the source.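 The calls were made as follows: active = significant body weight gain in treated spinal muscular atrophy model mice compared with vehicle-treated controls; inactive = no significant body weight gain.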",
  "data": [
    {"assay": "Extended Characterization of SMN2 Inhibitors: Body Weight Studies", "details": "SMNdelta7 SMA mice, 50 mg/kg ip", "text": "Spinal muscular atrophy (SMA) is caused by insufficient levels of the survival motor neuron protein SMN. The SMN locus on chromosome 5q13 contains two inverted copies of SMN called SMN1 and SMN2 which are 99% identical at the amino acid level. SMN1 is a fully functional protein and SMN2 skips exon 7 90% of the time. Skipping of exon 7 produces non-functional protein product. 10% of the SMN2 protein includes exon 7 and is fully functional. In the SMA disease state, mutations in the SMN1 locus are the cause of the disease state. Because only 10% of SMN2 is of the fully functional form, it is not sufficient to overcome the deficiency produced by the loss of the SMN1 product. A therapy that either increase the amount of SMN2 product made or to increase the inclusion of exon 7 has been proposed for the treatment of SMA. We have previously filed a probe report and have now done further SAR and further characterized the resulting compounds in mice studies. Here we tested the new compound to see if there was an improval in body weight when administered to SMNdelta7 SMA mice. NIH Chemical Genomics Center [NCGC] NIH Molecular Libraries Probe Production centers Network [MLPCN] MLPCN Grant: R03 MH084179 Assay Submitter (PI): Elliot Androphy […]", "values": [
      {"compound": "O=C(O)C1CCN(c2ncc(-c3ccc4c(c3)OCCCO4)s2)CC1", "outcome": "active; yes"}
    ]}
  ]
}
